Whole data set: some 39,000 sequences, median “fluorescence intensity (a.u.)” near 4,300, cut for the highest 2% near 39,000. Many of the other results were omitted from the sample, so the highest values are more common in it than they were.

This experiment deals with T1, OsSMF1 (Oryza sativa, UniProt Q6ZLB0 1-436).
T1 sequence: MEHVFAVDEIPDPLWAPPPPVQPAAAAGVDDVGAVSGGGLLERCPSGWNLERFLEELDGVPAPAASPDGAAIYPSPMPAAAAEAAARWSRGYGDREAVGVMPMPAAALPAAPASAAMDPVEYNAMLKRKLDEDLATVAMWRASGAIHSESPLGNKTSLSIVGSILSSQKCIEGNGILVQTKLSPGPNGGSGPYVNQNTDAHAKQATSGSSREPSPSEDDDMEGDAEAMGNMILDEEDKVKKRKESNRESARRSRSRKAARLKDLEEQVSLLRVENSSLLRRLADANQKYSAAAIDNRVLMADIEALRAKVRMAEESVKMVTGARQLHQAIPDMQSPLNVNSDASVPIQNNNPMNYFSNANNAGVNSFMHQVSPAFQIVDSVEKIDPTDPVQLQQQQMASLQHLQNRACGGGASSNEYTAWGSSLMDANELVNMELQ
Put plainly: protein-binding microarray (RPBM); PBS, 2% BSA, 51.3 ng/ul salmon testes DNA, 50 uM zinc acetate, 200 nM TF, 25 C, 1 h; high values mean tight binding. As to conditions: protein: recombinant; tags: N-terminal polyhistidine and DsRed monomer fusion (pET32a); chain copies: 2; label: CyDye5-dUTP incorporated in the synthesized complementary strand; 3' TTTTT single-stranded linker to array surface; dsDNA, one strand shown. Put shortly: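 Ni–NTA purification followed expression in E. coli BL21-CodonPlus of transcription factors fused N-terminally to a polyhistidine tag and DsRed. At 200 nM in PBS with 2% BSA, salmon testes DNA and 50 µM zinc acetate, the protein was incubated for 1 h at 25 °C with a custom Agilent array that had been primer-extended with Cy5-dUTP and blocked with 2% BSA. After washing, the array was read on an Axon 4000B scanner. The binding signal is per-feature fluorescence intensity in arbitrary units.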
As for “GTCGTCTAGTAGTAGTAGCCTACCACCACCTCCCTCGGCGCGGAGTCACCTAGTGCAG”, the binding signal was 3230 fluorescence intensity (a.u.). Next, “CCTTTCCCTCTCCACTCTCCACCATCCTCTGCAGCTGACTCGGAGTCACCTAGTGCAG”: 3330 fluorescence intensity (a.u.); “CTTATCAAGACTCGTGGCGTGGAAAGCTTTACAGGTGAGGCGGAGTCACCTAGTGCAG”: 4710 fluorescence intensity (a.u.). With “TTCGTCATAGTGTGGAACGACACATCATGAAGATTAGAGACGGAGTCACCTAGTGCAG”, the binding signal was 3630 fluorescence intensity (a.u.). For “GCAAGCAAAGAAAGTTGTCATCATCCCAATCCTCCTCCGCCGGAGTCACCTAGTGCAG”, the binding signal is 4050 fluorescence intensity (a.u.).

Take “AGCTAGCTAGCTAACTAGTAAGGAGGTACACGTAGGTAGCCGGAGTCACCTAGTGCAG”: the binding signal is 6960 fluorescence intensity (a.u.). As to “ATCTGTTAGGTATTTAATTTATTTTCTTTTGCTATGTCAGCGGAGTCACCTAGTGCAG”, the binding signal was 3880 fluorescence intensity (a.u.). Next, “TTCTGTAACATAGGCTAACGTCAACGTGGCATTCATTTTGCGGAGTCACCTAGTGCAG”: 13200 fluorescence intensity (a.u.); “ATATAAGATGTAACTATTACGATGTTTCATGATACAAGTACGGAGTCACCTAGTGCAG”: 15000 fluorescence intensity (a.u.); “ATCGAAGGCGAGAGCTCTTCTTCTTCCCCTCCTCCAAGCACGGAGTCACCTAGTGCAG”: 60500 fluorescence intensity (a.u.). Consider “CCCTTACACCGCCCTGTGAACAGTCACTGACAATCCTGGCCGGAGTCACCTAGTGCAG”, for which the binding signal was 4330 fluorescence intensity (a.u.). Regarding “GATCAAATTGCCACGTAAGCGCCACGTCAATGCCATGTCACGGAGTCACCTAGTGCAG”, the binding signal was 48000 fluorescence intensity (a.u.).

Regarding “AAATTTGTACCATCTTGTTGTCCATCATTCTTGACAAGAGCGGAGTCACCTAGTGCAG”, the binding signal is 3280 fluorescence intensity (a.u.).

As for “TAAGATCACCTATAGATATATCATTCCAAGTCATAGATTGCGGAGTCACCTAGTGCAG”, the binding signal was 6060 fluorescence intensity (a.u.). On to “GAAATTTTCAGGGTGTTACATAGATCAACTGAATTCCTTACGGAGTCACCTAGTGCAG”, for which the binding signal was 3550 fluorescence intensity (a.u.). “CGGAGACGGGAGGCGAGGCGAGCGGCGCCGCGGAACGGGACGGAGTCACCTAGTGCAG”: the binding signal is 18600 fluorescence intensity (a.u.). Consider “ATAGCATCCTGTACACTCAAGTCATCCCTGACACACACACCGGAGTCACCTAGTGCAG”, for which the binding signal was 3850 fluorescence intensity (a.u.). Regarding “CTGACGAGCAGAACATTAGCTATCCTATCCAGAATAGTTTCGGAGTCACCTAGTGCAG”, the binding signal was 47400 fluorescence intensity (a.u.).

“CATTTTCCAGGCCAAGCCAGCTCACATCACCAGAGCAACACGGAGTCACCTAGTGCAG”: the binding signal is 3720 fluorescence intensity (a.u.). “CAGCTACCTCAGCGCCAACCGGACTGGCGCTGAGGTGGGACGGAGTCACCTAGTGCAG”: the binding signal was 39200 fluorescence intensity (a.u.). Regarding “GCTGCACGGCCGCGGCGTGGCGCTGACGGCGACGGTGAGGCGGAGTCACCTAGTGCAG”, the binding signal is 5740 fluorescence intensity (a.u.). “GTTGAGGTCTCGCGCTCCCGTCCTCGTCTCGTCCTCTCCCCGGAGTCACCTAGTGCAG”: the binding signal was 21500 fluorescence intensity (a.u.).

Regarding “GTCGTGTCGGCTGCCGATTACACTATCGGCAGTGCAGCCGCGGAGTCACCTAGTGCAG”, the binding signal is 4270 fluorescence intensity (a.u.). Next, “GAGTTTGATAGCTTAGCAGAAATAGTTTTGCTGACGTGGCCGGAGTCACCTAGTGCAG”: 40700 fluorescence intensity (a.u.); “TACTTTCGTTTGCAAATATGCGGAATGATGGGGCTGTTTCCGGAGTCACCTAGTGCAG”: 3700 fluorescence intensity (a.u.); “AAGAAGTACGTCATATATTCAGTTTTATGTATTATTTTATCGGAGTCACCTAGTGCAG”: 3310 fluorescence intensity (a.u.). Take “GACCCAGCAAGCAAGAGCGTCTAGTCACCTCAACCACGAACGGAGTCACCTAGTGCAG”: the binding signal was 6180 fluorescence intensity (a.u.). On to “AAGAATTAAAGAAGCCTTTATAAGAAGAGAAGGCCAAGCTCGGAGTCACCTAGTGCAG”, for which the binding signal was 60800 fluorescence intensity (a.u.). For “ATTATTTAAGTGATGATATGTAAATAACGAGTGAAGTTTTCGGAGTCACCTAGTGCAG”, the binding signal was 3400 fluorescence intensity (a.u.). As for “GCCACGTAGGTGCCATGTGGCACCACGTCAGCAAAATTGCCGGAGTCACCTAGTGCAG”, the binding signal was 49100 fluorescence intensity (a.u.). On to “CCCACCCCGCGTGCAGCTTAGGCGAACCCTCCTCCCTCCGCGGAGTCACCTAGTGCAG”, for which the binding signal was 3660 fluorescence intensity (a.u.). The result for “GATTGAAACATCAAGGACTAAACTGAGTCTCAGATGAAACCGGAGTCACCTAGTGCAG” reads 58100 fluorescence intensity (a.u.); that for “TTTTATTTCATTATATGATCCCATCAAATATAAATTAGCACGGAGTCACCTAGTGCAG”, 48500 fluorescence intensity (a.u.); that for “AATCAGATGATCGGTGCTGCAGCCATCATTGAAGCCTGTGCGGAGTCACCTAGTGCAG”, 3400 fluorescence intensity (a.u.).

For “ATTGGATGCTGAATTGATGAGTACATACGTATACGTATACCGGAGTCACCTAGTGCAG”, the binding signal is 4160 fluorescence intensity (a.u.). In the case of “ACACACACACACACCCACCACACCACCCCGGCCGCTTCCGCGGAGTCACCTAGTGCAG”, the binding signal was 3210 fluorescence intensity (a.u.).

As to “ACGGATTCCTGTTAATAGAGTGTTTCCGTAATATGTGGCACGGAGTCACCTAGTGCAG”, the binding signal was 3820 fluorescence intensity (a.u.).

As for “AACCCTAGCCACTCTCGTTTCATTGGTCTGACTTATTGGGCGGAGTCACCTAGTGCAG”, the binding signal is 14700 fluorescence intensity (a.u.). In the case of “TATTTGGTTTTGTAGGGGTTGGTTTGGGAAAATTGGAAAGCGGAGTCACCTAGTGCAG”, the binding signal was 4240 fluorescence intensity (a.u.). The result for “AGAGGTACGTAAAATGACACATGTGCCTCTTCATACGCTCCGGAGTCACCTAGTGCAG” reads 3150 fluorescence intensity (a.u.); that for “GATTGCAGCCGCCGCCTGCGTCGGTCCAGTCACCATTGGCCGGAGTCACCTAGTGCAG”, 6870 fluorescence intensity (a.u.).

Regarding “GAGCGCGAGCTGCTCTCCTCTCCTCCCGCCCCGCGTCGCCCGGAGTCACCTAGTGCAG”, the binding signal was 11500 fluorescence intensity (a.u.). Take “CACCTAGCATGCATAGGACGAGGCATTTAATTTTACTTATCGGAGTCACCTAGTGCAG”: the binding signal was 22000 fluorescence intensity (a.u.). On to “GACACGTATGATTTGTGTGGTAGTACATAGCACGCACGCACGGAGTCACCTAGTGCAG”, for which the binding signal was 35800 fluorescence intensity (a.u.).

Consider “GATCGTCGCGTCGTCGGCGTTGGCATCGGCATCCATGTGCCGGAGTCACCTAGTGCAG”, for which the binding signal was 3830 fluorescence intensity (a.u.).

On to “AGCTAAAATAAACTTTACCAAATTTTGGCAATGCCAAAATCGGAGTCACCTAGTGCAG”, for which the binding signal is 51800 fluorescence intensity (a.u.). Consider “AGCTCAGCTCTCTCTGCTCTGCTCTTTGCTCGATAACGACCGGAGTCACCTAGTGCAG”, for which the binding signal was 33600 fluorescence intensity (a.u.). Regarding “ACATGGGGAAAACCAGGGACTAAAACTGTAATCAAACAGTCGGAGTCACCTAGTGCAG”, the binding signal is 29500 fluorescence intensity (a.u.).

Source of the values: paper PMC7819943, “Rice protein-binding microarrays: a tool to detect cis-acting elements near promoter regions in rice”.
